In the supplement of paper PMC8007513 one finds growth yield data, which are given here for 44 compounds.

This assay has as its system Trichoderma virens ATCC 9645. The assay is described as follows: growth yield (OD600) with compound + IPBC relative to untreated control; higher = less growth inhibition. Conditions: compound concentration: 100 uM, IPBC concentration: 200 ng/ml. The procedure, abridged:
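Library compounds (100 μM final), with or without a co-applied biocide (200 ng ml^−1), were added to 100 μl aliquots of Trichoderma virens ATCC 9645 spores at 15,000 spores ml^−1 in potato dextrose broth. Cultures were grown at 30 °C in 96-well plates, and OD600 was measured at 40 h and 72 h. Each growth value is a mean of duplicate screens, expressed relative to the control with neither agent.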

The structures appear in SMILES notation. Structures can show the parent of a compound that is named as a salt. ± gives the standard error. About 130 (10%) of roughly 1,300 compounds showed an effect of 50% or more. The list comes from a sample in which strong results are over-represented; it also holds similar structures and randomly drawn compounds.

Take `Cc1ccnc(NS(=O)(=O)c2ccc(N)cc2)n1` [Sulfamerazine] + CCCCNC(=O)OCC#CI [3-iodo-2-propynyl butylcarbamate (IPBC)]: the growth yield turned out to be 88.2 ± 6.2% (40 h) and 90.9 ± 4.7% (72 h).

Turning to `CC(C)(C)C(=O)OCOC(=O)[C@@H]1N2C(=O)[C@@H](/N=C/N3CCCCCC3)[C@H]2SC1(C)C` [Pivmecillinam hydrochloride] + CCCCNC(=O)OCC#CI [3-iodo-2-propynyl butylcarbamate (IPBC)], the growth yield runs as follows: (40 h) 57.8 ± 4.5%; (72 h) 77.2 ± 3.1%.

`CCC(=O)O[C@]1(C(=O)CCl)[C@@H](C)C[C@H]2[C@@H]3CCC4=CC(=O)C=C[C@]4(C)[C@@]3(F)[C@@H](O)C[C@@]21C` [Clobetasol propionate] + CCCCNC(=O)OCC#CI [3-iodo-2-propynyl butylcarbamate (IPBC)]: the growth yield by setting is: (40 h) 109 ± 7.2%; (72 h) 106 ± 4.7%.

Take `C[C@@H]1C[C@@H]([C@H](O)CC2CC(=O)NC(=O)C2)C(=O)[C@@H](C)C1` [Cycloheximide] + CCCCNC(=O)OCC#CI [3-iodo-2-propynyl butylcarbamate (IPBC)]: the growth yield is 34.3 ± 2.9% (40 h) and 85.7 ± 3.2% (72 h).

On to `C[C@]12CC[C@H]3C(=CCc4cc(O)ccc43)[C@@H]1CCC2=O` [Equilin] + CCCCNC(=O)OCC#CI [3-iodo-2-propynyl butylcarbamate (IPBC)], for which the growth yield runs as follows: (40 h) 82.4 ± 17%; (72 h) 86.8 ± 9%.

With `C=CC[N@@+]12CC[C@@]34c5ccccc5N5/C=C6/[C@H]7C[C@H]8[C@@]9(CC[N@@+]8(CC=C)C/C7=C/CO)c7ccccc7N(/C=C(/[C@@H](C[C@@H]31)/C(=C\CO)C2)[C@H]54)[C@@H]69` [Alcuronium chloride] + CCCCNC(=O)OCC#CI [3-iodo-2-propynyl butylcarbamate (IPBC)], the growth yield runs as follows: (40 h) 6.83 ± 0.16%; (72 h) 35.4 ± 3.4%.

On to `Cn1ccnc1S` [Methimazole] + CCCCNC(=O)OCC#CI [3-iodo-2-propynyl butylcarbamate (IPBC)], for which the growth yield runs as follows: (40 h) 120 ± 16%; (72 h) 111 ± 12%.

Regarding `CNCCC(Oc1ccc(C(F)(F)F)cc1)c1ccccc1` (stereo not drawn) [Fluoxetine hydrochloride] + CCCCNC(=O)OCC#CI [3-iodo-2-propynyl butylcarbamate (IPBC)], the growth yield (40 h) was 71.8 ± 4.8% and the growth yield (72 h) came out at 96.9 ± 2.9%.

Turning to `CN1CCN(C(c2ccccc2)c2ccccc2)CC1` [Cyclizine hydrochloride] + CCCCNC(=O)OCC#CI [3-iodo-2-propynyl butylcarbamate (IPBC)], the growth yield reads like this: (40 h) 82.6 ± 1.3%; (72 h) 87.6 ± 2%.

Consider `COc1ccc(CN2CCN(C(c3ccc(F)cc3)c3ccc(F)cc3)CC2)c(OC)c1OC` [Lomerizine hydrochloride] + CCCCNC(=O)OCC#CI [3-iodo-2-propynyl butylcarbamate (IPBC)], for which the growth yield (40 h) was determined as 71.8 ± 5.7% and the growth yield (72 h) worked out at 97.4 ± 4.9%.

Take `Fc1ccc(C(c2ccc(F)cc2)N2CCN(C/C=C/c3ccccc3)CC2)cc1` [Flunarizine dihydrochloride] + CCCCNC(=O)OCC#CI [3-iodo-2-propynyl butylcarbamate (IPBC)]: the growth yield (40 h) worked out at 3.81 ± 0.32% and the growth yield (72 h) stood at 3.78 ± 0.42%.

For the compound `O=C(O)COCCN1CCN(C(c2ccccc2)c2ccc(Cl)cc2)CC1` (stereo not drawn) [Cetirizine dihydrochloride] + CCCCNC(=O)OCC#CI [3-iodo-2-propynyl butylcarbamate (IPBC)], the growth yield runs as follows: (40 h) 88.5 ± 6.8%; (72 h) 93.8 ± 3.8%.

Regarding `C(=C\c1ccccc1)/CN1CCN(C(c2ccccc2)c2ccccc2)CC1` [Cinnarizine] + CCCCNC(=O)OCC#CI [3-iodo-2-propynyl butylcarbamate (IPBC)], the growth yield runs as follows: (40 h) 34.9 ± 5.1%; (72 h) 93.1 ± 4%.

Regarding `OCCOCCN1CCN(C(c2ccccc2)c2ccc(Cl)cc2)CC1` (stereo not drawn) [Hydroxyzine dihydrochloride] + CCCCNC(=O)OCC#CI [3-iodo-2-propynyl butylcarbamate (IPBC)], the growth yield came out at 76.08 ± 0.16% (40 h) and 95.9 ± 2.5% (72 h).

Turning to `CC(C)NC[C@H](O)COc1ccc(CC(N)=O)cc1` [(S)-(-)-Atenolol] + CCCCNC(=O)OCC#CI [3-iodo-2-propynyl butylcarbamate (IPBC)], the growth yield (40 h) amounted to 82.8 ± 1.8% and the growth yield (72 h) is 88.2 ± 0.1%.

As to `O=C(Nc1ccc([N+](=O)[O-])cc1Cl)c1cc(Cl)ccc1O` [Niclosamide] + CCCCNC(=O)OCC#CI [3-iodo-2-propynyl butylcarbamate (IPBC)], the growth yield was 83.7 ± 2.4% (40 h) and 90.4 ± 2.5% (72 h).

`CC(C)[C@H](N)C(=O)OCCOCn1cnc2c(=O)nc(N)[nH]c21` [Valacyclovir hydrochloride] + CCCCNC(=O)OCC#CI [3-iodo-2-propynyl butylcarbamate (IPBC)]: the growth yield by setting is: (40 h) 86.7 ± 3.2%; (72 h) 96.4 ± 2.6%.

In the case of `CN1C(=O)CCS(=O)(=O)C1c1ccc(Cl)cc1` (stereo not drawn) [Chlormezanone] + CCCCNC(=O)OCC#CI [3-iodo-2-propynyl butylcarbamate (IPBC)], the growth yield runs as follows: (40 h) 86.7 ± 3.2%; (72 h) 92.5 ± 1.7%.

In the case of `Cc1[nH]c(=O)c(C#N)cc1-c1ccncc1` [Milrinone] + CCCCNC(=O)OCC#CI [3-iodo-2-propynyl butylcarbamate (IPBC)], the growth yield (40 h) was 89.11 ± 0.48% and the growth yield (72 h) came to 92.9 ± 1.9%.

In the case of `Nc1cc(-c2ccncc2)c[nH]c1=O` [Amrinone] + CCCCNC(=O)OCC#CI [3-iodo-2-propynyl butylcarbamate (IPBC)], the growth yield by setting is: (40 h) 106%; (72 h) 41.3%.

As for `CCCNC(C)C(=O)Nc1ccccc1C` (stereo not drawn) [Prilocaine hydrochloride] + CCCCNC(=O)OCC#CI [3-iodo-2-propynyl butylcarbamate (IPBC)], the growth yield by setting is: (40 h) 86.4%; (72 h) 95.54 ± 0.52%.

Regarding `C[C@H]1NC(=O)NC1=O` [Methylhydantoin-5-(D)] + CCCCNC(=O)OCC#CI [3-iodo-2-propynyl butylcarbamate (IPBC)], the growth yield is, setting by setting: (40 h) 97.4 ± 14%; (72 h) 95.4 ± 8.4%.

As for `CN1[C@@H]2C[C@@H](OC(=O)[C@H](CO)c3ccccc3)C[C@H]1[C@@H]1O[C@@H]12` [Scopolamine hydrochloride] + CCCCNC(=O)OCC#CI [3-iodo-2-propynyl butylcarbamate (IPBC)], the growth yield worked out at 94.4 ± 7.9% (40 h) and 94.1 ± 3.5% (72 h).

Consider `Cc1cnc(C(=O)O)c[n+]1[O-]` [Acipimox] + CCCCNC(=O)OCC#CI [3-iodo-2-propynyl butylcarbamate (IPBC)], for which the growth yield was found to be 85.3 ± 0.48% (40 h) and 90.72 ± 0.1% (72 h).

Consider `Nc1nc(F)nc2c1ncn2[C@@H]1O[C@H](CO)[C@@H](O)[C@@H]1O` [Fludarabine] + CCCCNC(=O)OCC#CI [3-iodo-2-propynyl butylcarbamate (IPBC)], for which the growth yield is, setting by setting: (40 h) 85.3 ± 2.4%; (72 h) 86.6 ± 1.1%.

Turning to `Nc1nc(=S)c2ncn([C@@H]3O[C@H](CO)[C@@H](O)[C@H]3O)c2[nH]1` [Thioguanosine] + CCCCNC(=O)OCC#CI [3-iodo-2-propynyl butylcarbamate (IPBC)], the growth yield (40 h) came out at 46.1 ± 0.64% and the growth yield (72 h) was 88.3 ± 2.3%.

For the compound `Nc1ncnc2c1ncn2[C@@H]1O[C@H](CO)[C@@H](O)[C@@H]1O` [Vidarabine] + CCCCNC(=O)OCC#CI [3-iodo-2-propynyl butylcarbamate (IPBC)], the growth yield (40 h) came out at 121 ± 11% and the growth yield (72 h) turned out to be 109 ± 7.3%.

Consider `CN(C)CCCO[C@@H]1[C@H]2OC(C)(C)O[C@H]2O[C@@H]1[C@H](O)CO` [Amiprilose hydrochloride] + CCCCNC(=O)OCC#CI [3-iodo-2-propynyl butylcarbamate (IPBC)], for which the growth yield (40 h) worked out at 89.4 ± 4.9% and the growth yield (72 h) came out at 93.3 ± 4.6%.

Regarding `CCc1cc(C(N)=S)ccn1` [Ethionamide] + CCCCNC(=O)OCC#CI [3-iodo-2-propynyl butylcarbamate (IPBC)], the growth yield runs as follows: (40 h) 82 ± 2.5%; (72 h) 90.61 ± 0.63%.

`CC1=C(C(=O)O)N2C(=O)[C@@H](NC(=O)[C@H](N)c3ccc(O)cc3)[C@H]2SC1` [Cefadroxil] + CCCCNC(=O)OCC#CI [3-iodo-2-propynyl butylcarbamate (IPBC)]: the growth yield (40 h) was found to be 81.5 ± 1.8% and the growth yield (72 h) came out at 88.5 ± 1.5%.

With `C=CCN1CC[C@]23c4c5ccc(O)c4O[C@H]2C(=O)CC[C@@]3(O)[C@H]1C5` [Naloxone hydrochloride] + CCCCNC(=O)OCC#CI [3-iodo-2-propynyl butylcarbamate (IPBC)], the growth yield was determined as 98.2 ± 3.5% (40 h) and 101 ± 3.5% (72 h).

As for `CC[N+](C)(CC)CCOC(=O)C1c2ccccc2Oc2ccccc21` [Methantheline bromide] + CCCCNC(=O)OCC#CI [3-iodo-2-propynyl butylcarbamate (IPBC)], the growth yield was determined as 82 ± 1.9% (40 h) and 88.5 ± 2.1% (72 h).

For `O=c1[nH]c2ccccc2n1C1CCN(CCCC(c2ccc(F)cc2)c2ccc(F)cc2)CC1` [Pimozide] + CCCCNC(=O)OCC#CI [3-iodo-2-propynyl butylcarbamate (IPBC)], the growth yield is 111 ± 8.3% (40 h) and 136 ± 2.7% (72 h).

Regarding `Clc1ccc(C(OCCN2CCCCC2)c2ccccc2)cc1` (stereo not drawn) [Cloperastine hydrochloride] + CCCCNC(=O)OCC#CI [3-iodo-2-propynyl butylcarbamate (IPBC)], the growth yield reads like this: (40 h) 78.6 ± 0.79%; (72 h) 95.1 ± 2%.

For `Fc1ccc(C(OCCN2CCN(CCCc3ccccc3)CC2)c2ccc(F)cc2)cc1` + CCCCNC(=O)OCC#CI [3-iodo-2-propynyl butylcarbamate (IPBC)], the growth yield stood at 13.3 ± 4.8% (40 h) and 65.3 ± 6.4% (72 h).

Regarding `COc1cc(NS(=O)(=O)c2ccc(N)cc2)nc(OC)n1` [Sulfadimethoxine] + CCCCNC(=O)OCC#CI [3-iodo-2-propynyl butylcarbamate (IPBC)], the growth yield by setting is: (40 h) 116.3 ± 0.95%; (72 h) 114 ± 1.6%.

Consider `C[C@]12CC[C@H]3[C@@H](CCC4=CC(=O)CC[C@@H]43)[C@@H]1CC[C@@H]2O` [Nandrolone] + CCCCNC(=O)OCC#CI [3-iodo-2-propynyl butylcarbamate (IPBC)], for which the growth yield runs as follows: (40 h) 61.2 ± 3.3%; (72 h) 83.7 ± 4.8%.

Turning to `COc1cccc(OC)c1C(=O)N[C@@H]1C(=O)N2[C@@H]1SC(C)(C)[C@@H]2C(=O)O` [Methicillin sodium] + CCCCNC(=O)OCC#CI [3-iodo-2-propynyl butylcarbamate (IPBC)], the growth yield (40 h) amounted to 89.3% and the growth yield (72 h) was 90.7 ± 2%.

For the compound `COc1ccc(C(=O)c2ccccc2)c(O)c1` [Oxybenzone] + CCCCNC(=O)OCC#CI [3-iodo-2-propynyl butylcarbamate (IPBC)], the growth yield is, setting by setting: (40 h) 45.3 ± 4.9%; (72 h) 71.1 ± 6.1%.

Turning to `Nc1ccc(C(=O)O)c(O)c1` [4-aminosalicylic acid] + CCCCNC(=O)OCC#CI [3-iodo-2-propynyl butylcarbamate (IPBC)], the growth yield came out at 87.36 ± 0.32% (40 h) and 94.18 ± 0.42% (72 h).

On to `CC(=O)Oc1ccccc1C(=O)O` [Acetylsalicylic acid] + CCCCNC(=O)OCC#CI [3-iodo-2-propynyl butylcarbamate (IPBC)], for which the growth yield worked out at 107 ± 4.9% (40 h) and 104 ± 5.5% (72 h).

Take `COc1ccccc1O` [Guaiacol] + CCCCNC(=O)OCC#CI [3-iodo-2-propynyl butylcarbamate (IPBC)]: the growth yield was determined as 94.7 ± 1.6% (40 h) and 98 ± 1.5% (72 h).

For `COc1ccc(C(=O)c2ccccc2O)c(O)c1` [Dioxybenzone] + CCCCNC(=O)OCC#CI [3-iodo-2-propynyl butylcarbamate (IPBC)], the growth yield reads like this: (40 h) 23.67 ± 0.16%; (72 h) 48.35 ± 0.1%.

Take `COc1ccc(C(=O)CC(=O)c2ccc(C(C)(C)C)cc2)cc1` [Avobenzone] + CCCCNC(=O)OCC#CI [3-iodo-2-propynyl butylcarbamate (IPBC)]: the growth yield (40 h) turned out to be 67.83 ± 0.16% and the growth yield (72 h) was found to be 71.84 ± 0.1%.
